# PMC7862700, “An all-to-all approach to the identification of sequence-specific readers for epigenetic DNA modifications on cytosine”
# How the values were obtained:
# Assay in all cases: DAPPL (digital affinity profiling via proximity ligation, sequencing); 10 mM Tris-HCl pH 7.5, 50 mM NaCl, 1 mM DTT, 4% glycerol, room temperature, 30 min; GST-TFs on glutathione beads, 16-mer random dsDNA library, 0.1% formaldehyde crosslink after washing; high values mean tight binding
# FLI1 = biological target: T1, FLI1 (Homo sapiens, UniProt Q01543 1-452); settings: protein: recombinant; tags: N-terminal GST; dsDNA, one strand shown
# T1 sequence: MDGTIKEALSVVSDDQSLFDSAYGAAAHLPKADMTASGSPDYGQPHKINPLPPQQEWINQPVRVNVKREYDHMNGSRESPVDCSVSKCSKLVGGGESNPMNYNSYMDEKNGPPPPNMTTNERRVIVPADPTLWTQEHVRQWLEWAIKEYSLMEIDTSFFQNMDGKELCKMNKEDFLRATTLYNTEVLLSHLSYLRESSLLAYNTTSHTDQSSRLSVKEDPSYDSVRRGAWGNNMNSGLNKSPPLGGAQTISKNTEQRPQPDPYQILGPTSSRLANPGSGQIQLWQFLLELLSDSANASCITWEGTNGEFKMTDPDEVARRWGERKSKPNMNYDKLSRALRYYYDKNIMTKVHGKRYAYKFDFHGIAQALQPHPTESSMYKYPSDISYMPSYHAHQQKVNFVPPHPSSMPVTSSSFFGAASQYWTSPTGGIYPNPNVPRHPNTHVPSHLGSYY
# Summary of the method: (§1)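 GST fusions of human transcription factors were expressed in yeast and captured with glutathione beads. Once given DNA barcodes and pooled alongside a tag-only sample, they were incubated for 30 min at room temperature with 200 nmole of a random double-stranded 16-mer DNA library in Tris/NaCl/DTT/glycerol buffer, then washed, crosslinked (0.1% formaldehyde), proximity-ligated, PCR-amplified and sequenced on an Illumina NextSeq500. The binding signal of each hexamer is its read frequency for a factor divided by its frequency for the tag-only sample.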
# ELK1 = biological target: T2, ELK1 (Homo sapiens, UniProt P19419 1-428); settings: protein: recombinant; tags: N-terminal GST; dsDNA, one strand shown
# T2 sequence: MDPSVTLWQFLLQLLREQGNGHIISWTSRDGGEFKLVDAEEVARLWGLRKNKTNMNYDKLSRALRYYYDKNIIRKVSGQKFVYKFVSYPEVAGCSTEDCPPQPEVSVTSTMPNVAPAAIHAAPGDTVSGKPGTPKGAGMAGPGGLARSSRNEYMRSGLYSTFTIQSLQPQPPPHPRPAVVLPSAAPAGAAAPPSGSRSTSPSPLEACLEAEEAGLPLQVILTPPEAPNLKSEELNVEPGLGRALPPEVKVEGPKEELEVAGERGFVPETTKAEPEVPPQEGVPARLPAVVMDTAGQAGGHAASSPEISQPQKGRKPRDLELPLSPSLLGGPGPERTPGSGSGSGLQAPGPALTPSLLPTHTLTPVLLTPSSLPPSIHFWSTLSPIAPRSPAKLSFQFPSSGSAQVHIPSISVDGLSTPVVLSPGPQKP
# Summary of the method: as §1
# GABPA = biological target: T3, GABPA (Homo sapiens, UniProt Q06546 1-454); settings: protein: recombinant; tags: N-terminal GST; dsDNA, one strand shown
# T3 sequence: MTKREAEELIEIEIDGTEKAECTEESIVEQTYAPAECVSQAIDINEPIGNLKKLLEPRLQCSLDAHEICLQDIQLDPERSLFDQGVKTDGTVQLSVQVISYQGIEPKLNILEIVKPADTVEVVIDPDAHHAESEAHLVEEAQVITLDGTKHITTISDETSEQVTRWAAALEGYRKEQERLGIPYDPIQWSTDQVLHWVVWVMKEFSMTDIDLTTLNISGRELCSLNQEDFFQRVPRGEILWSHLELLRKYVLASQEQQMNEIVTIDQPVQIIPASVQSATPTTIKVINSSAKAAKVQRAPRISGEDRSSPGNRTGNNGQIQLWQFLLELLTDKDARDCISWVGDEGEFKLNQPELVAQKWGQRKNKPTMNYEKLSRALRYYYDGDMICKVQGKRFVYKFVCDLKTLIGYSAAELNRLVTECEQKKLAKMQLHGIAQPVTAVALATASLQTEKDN
# Summary of the method: as §1
# ERG = biological target: T4, ERG (Homo sapiens, UniProt P11308 1-479); settings: protein: recombinant; tags: N-terminal GST; dsDNA, one strand shown
# T4 sequence: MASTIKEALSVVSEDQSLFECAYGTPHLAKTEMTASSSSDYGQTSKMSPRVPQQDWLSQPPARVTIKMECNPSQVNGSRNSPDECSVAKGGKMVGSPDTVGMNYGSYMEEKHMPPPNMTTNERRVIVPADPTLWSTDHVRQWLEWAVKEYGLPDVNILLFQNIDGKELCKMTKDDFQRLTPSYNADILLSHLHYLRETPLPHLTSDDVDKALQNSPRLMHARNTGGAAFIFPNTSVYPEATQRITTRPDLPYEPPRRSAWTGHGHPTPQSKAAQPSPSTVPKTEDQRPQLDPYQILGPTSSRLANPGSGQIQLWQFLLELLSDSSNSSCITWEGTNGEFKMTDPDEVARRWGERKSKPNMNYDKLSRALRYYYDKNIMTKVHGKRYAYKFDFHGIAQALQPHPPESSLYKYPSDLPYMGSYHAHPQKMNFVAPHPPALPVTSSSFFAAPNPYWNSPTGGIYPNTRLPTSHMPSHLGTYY
# Summary of the method: as §1
# ELF1 = ELF1 (Homo sapiens, UniProt P32519 1-619); settings: protein: recombinant; tags: N-terminal GST; dsDNA, one strand shown
# Summary of the method: as §1
# EHF = biological target: T5, EHF (Homo sapiens, UniProt Q9NZC4 1-300); settings: protein: recombinant; tags: N-terminal GST; dsDNA, one strand shown
# T5 sequence: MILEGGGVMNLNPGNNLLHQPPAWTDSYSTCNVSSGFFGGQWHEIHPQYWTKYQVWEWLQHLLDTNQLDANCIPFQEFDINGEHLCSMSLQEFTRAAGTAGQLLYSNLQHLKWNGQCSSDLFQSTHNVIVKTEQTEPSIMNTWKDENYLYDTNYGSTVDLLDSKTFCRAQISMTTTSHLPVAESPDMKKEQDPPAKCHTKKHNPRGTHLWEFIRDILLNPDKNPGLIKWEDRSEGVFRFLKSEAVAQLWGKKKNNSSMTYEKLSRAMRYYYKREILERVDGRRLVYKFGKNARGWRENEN
# Summary of the method: as §1
# SPI1 = SPI1 (Homo sapiens, UniProt P17947 1-270); settings: protein: recombinant; tags: N-terminal GST; dsDNA, one strand shown
# Summary of the method: as §1
# SPIB = SPIB (Homo sapiens, UniProt Q01892 1-262); settings: protein: recombinant; tags: N-terminal GST; dsDNA, one strand shown
# Summary of the method: as §1
# ELK3 = biological target: T6, ELK3 (Homo sapiens, UniProt P41970 1-407); settings: protein: recombinant; tags: N-terminal GST; dsDNA, one strand shown
# T6 sequence: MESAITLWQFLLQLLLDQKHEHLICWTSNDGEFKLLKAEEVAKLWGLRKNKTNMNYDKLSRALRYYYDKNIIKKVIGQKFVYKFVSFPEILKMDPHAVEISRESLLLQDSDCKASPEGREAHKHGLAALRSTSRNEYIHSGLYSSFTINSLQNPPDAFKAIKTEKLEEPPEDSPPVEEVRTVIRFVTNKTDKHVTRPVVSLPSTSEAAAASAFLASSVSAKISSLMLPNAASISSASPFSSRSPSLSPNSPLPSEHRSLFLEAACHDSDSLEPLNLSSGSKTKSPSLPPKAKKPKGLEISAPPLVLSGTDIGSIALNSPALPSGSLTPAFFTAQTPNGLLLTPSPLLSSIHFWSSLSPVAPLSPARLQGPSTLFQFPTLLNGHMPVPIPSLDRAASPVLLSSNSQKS
# Summary of the method: as §1
# FEV = biological target: T7, FEV (Homo sapiens, UniProt Q99581 1-238); settings: protein: recombinant; tags: N-terminal GST; dsDNA, one strand shown
# T7 sequence: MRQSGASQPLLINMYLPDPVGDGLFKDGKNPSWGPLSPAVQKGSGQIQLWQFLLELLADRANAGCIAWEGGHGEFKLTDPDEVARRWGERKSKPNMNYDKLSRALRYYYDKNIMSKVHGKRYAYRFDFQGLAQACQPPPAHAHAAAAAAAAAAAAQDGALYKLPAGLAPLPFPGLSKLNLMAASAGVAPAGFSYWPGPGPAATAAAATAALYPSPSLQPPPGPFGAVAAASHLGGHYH
# Summary of the method: as §1
# ETV5 = ETV5 (Homo sapiens, UniProt P41161 1-510); settings: protein: recombinant; tags: N-terminal GST; dsDNA, one strand shown
# Summary of the method: as §1
# HSF1 = HSF1 (Homo sapiens, UniProt Q00613 1-529); settings: protein: recombinant; tags: N-terminal GST; chain copies: 3; dsDNA, one strand shown
# Summary of the method: as §1
# SPIC = biological target: T8, SPIC (Homo sapiens, UniProt Q8N5J4 1-248); settings: protein: recombinant; tags: N-terminal GST; dsDNA, one strand shown
# T8 sequence: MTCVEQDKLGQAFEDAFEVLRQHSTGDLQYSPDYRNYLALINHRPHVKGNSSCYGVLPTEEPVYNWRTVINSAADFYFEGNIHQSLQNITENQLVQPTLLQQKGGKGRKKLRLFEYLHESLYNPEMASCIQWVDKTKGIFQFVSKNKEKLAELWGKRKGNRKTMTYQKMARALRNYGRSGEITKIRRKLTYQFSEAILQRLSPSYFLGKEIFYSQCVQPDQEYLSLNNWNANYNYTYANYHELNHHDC
# Summary of the method: as §1
# ELF4 = ELF4 (Homo sapiens, UniProt Q99607 1-663); settings: protein: recombinant; tags: N-terminal GST; dsDNA, one strand shown
# Summary of the method: as §1
# ELK4 = biological target: T9, ELK4 (Homo sapiens, UniProt P28324-2 1-405); settings: protein: recombinant; tags: N-terminal GST; dsDNA, one strand shown
# T9 sequence: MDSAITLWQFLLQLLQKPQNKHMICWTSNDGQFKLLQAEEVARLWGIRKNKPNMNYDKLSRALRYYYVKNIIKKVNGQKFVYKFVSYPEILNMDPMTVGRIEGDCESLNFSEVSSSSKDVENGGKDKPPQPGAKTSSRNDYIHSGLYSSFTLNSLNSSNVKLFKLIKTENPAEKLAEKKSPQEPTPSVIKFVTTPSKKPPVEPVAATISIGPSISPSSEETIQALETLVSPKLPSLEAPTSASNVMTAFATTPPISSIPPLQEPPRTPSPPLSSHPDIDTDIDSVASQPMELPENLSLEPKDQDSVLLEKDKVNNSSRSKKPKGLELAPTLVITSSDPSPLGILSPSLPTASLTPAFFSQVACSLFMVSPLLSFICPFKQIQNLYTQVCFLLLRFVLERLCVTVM
# Summary of the method: as §1
# ETV2 = biological target: T10, ETV2 (Homo sapiens, UniProt O00321 1-342); settings: protein: recombinant; tags: N-terminal GST; dsDNA, one strand shown
# T10 sequence: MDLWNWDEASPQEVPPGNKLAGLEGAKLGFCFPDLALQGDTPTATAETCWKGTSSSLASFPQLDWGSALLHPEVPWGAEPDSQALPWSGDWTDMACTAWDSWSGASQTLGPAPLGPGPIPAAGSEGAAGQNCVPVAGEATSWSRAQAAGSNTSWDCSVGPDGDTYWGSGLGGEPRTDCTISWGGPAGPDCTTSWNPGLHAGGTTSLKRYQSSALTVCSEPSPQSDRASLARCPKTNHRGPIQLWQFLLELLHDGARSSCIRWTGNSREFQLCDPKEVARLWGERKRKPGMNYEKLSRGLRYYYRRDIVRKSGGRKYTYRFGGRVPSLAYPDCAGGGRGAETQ
# Summary of the method: as §1
# ELF3 = biological target: T11, ELF3 (Homo sapiens, UniProt P78545 1-371); settings: protein: recombinant; tags: N-terminal GST; dsDNA, one strand shown
# T11 sequence: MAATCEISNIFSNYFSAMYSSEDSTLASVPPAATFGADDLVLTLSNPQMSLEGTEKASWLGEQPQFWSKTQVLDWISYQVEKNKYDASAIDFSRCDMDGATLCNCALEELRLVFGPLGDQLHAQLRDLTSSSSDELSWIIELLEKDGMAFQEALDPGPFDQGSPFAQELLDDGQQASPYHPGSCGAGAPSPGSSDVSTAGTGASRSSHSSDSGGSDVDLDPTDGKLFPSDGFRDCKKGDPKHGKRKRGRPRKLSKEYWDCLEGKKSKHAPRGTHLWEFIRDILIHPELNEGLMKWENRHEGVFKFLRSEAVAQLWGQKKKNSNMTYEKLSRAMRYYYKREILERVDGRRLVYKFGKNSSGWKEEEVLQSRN
# Summary of the method: as §1
# ETV1 = ETV1 (Homo sapiens, UniProt P50549 1-477); settings: protein: recombinant; tags: N-terminal GST; dsDNA, one strand shown
# Summary of the method: as §1
# ELF1, sequence (P32519 whole entry): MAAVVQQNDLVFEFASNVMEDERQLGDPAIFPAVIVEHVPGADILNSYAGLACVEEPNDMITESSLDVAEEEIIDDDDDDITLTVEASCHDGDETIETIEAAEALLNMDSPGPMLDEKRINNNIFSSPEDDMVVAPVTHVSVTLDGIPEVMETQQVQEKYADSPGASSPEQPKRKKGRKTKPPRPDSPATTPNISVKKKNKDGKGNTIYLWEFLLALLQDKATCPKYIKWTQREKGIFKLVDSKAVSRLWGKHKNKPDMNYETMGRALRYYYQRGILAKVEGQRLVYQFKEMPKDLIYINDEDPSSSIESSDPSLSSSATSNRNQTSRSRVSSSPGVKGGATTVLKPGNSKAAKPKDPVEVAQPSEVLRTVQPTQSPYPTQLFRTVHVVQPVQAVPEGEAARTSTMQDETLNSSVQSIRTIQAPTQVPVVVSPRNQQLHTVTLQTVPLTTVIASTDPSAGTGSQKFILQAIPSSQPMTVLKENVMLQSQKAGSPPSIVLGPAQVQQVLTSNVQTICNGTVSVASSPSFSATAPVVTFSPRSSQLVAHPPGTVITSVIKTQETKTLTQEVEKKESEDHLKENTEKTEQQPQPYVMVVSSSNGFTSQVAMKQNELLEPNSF
# HSF1, sequence (Q00613 whole entry): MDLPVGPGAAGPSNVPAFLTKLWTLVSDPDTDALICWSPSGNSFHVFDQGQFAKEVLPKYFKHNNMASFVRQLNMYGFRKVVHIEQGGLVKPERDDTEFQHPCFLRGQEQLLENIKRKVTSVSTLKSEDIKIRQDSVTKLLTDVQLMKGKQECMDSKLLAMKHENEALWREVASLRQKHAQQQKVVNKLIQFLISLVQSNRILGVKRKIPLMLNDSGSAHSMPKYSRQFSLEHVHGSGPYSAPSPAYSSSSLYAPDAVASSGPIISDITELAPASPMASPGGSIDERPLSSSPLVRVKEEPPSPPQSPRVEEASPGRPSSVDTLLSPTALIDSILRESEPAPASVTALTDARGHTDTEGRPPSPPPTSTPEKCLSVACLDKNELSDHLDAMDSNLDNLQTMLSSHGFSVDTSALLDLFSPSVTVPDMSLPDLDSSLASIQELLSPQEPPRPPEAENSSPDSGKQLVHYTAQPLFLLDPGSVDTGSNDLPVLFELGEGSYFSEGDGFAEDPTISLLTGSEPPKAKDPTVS
# SPIB, sequence (Q01892 whole entry): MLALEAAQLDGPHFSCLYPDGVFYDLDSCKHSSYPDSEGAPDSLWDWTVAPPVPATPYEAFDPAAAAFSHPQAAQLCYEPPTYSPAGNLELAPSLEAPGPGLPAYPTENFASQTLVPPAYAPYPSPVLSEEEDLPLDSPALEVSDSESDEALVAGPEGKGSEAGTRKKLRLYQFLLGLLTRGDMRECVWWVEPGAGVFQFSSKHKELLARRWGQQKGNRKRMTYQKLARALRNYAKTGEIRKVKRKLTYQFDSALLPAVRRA
# ELF4, sequence (Q99607 whole entry): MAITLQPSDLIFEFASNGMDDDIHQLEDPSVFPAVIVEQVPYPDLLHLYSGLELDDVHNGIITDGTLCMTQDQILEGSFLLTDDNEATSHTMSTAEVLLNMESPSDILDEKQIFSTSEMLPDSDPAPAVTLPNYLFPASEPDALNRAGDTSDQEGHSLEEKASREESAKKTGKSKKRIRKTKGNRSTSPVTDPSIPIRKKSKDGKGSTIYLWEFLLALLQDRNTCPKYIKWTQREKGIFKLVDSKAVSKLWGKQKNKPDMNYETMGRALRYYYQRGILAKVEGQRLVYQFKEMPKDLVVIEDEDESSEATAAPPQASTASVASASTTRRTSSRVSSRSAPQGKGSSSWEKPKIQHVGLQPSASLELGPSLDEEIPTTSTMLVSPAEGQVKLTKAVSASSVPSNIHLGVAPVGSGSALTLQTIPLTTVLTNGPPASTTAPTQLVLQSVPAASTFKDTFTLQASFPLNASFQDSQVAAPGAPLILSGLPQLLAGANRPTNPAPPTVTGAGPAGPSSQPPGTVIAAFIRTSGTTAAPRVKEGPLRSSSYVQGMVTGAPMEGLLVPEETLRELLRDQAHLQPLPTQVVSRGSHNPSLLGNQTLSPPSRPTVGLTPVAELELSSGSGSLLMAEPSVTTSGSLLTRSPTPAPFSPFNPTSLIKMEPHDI
# ETV5, sequence (P41161 whole entry): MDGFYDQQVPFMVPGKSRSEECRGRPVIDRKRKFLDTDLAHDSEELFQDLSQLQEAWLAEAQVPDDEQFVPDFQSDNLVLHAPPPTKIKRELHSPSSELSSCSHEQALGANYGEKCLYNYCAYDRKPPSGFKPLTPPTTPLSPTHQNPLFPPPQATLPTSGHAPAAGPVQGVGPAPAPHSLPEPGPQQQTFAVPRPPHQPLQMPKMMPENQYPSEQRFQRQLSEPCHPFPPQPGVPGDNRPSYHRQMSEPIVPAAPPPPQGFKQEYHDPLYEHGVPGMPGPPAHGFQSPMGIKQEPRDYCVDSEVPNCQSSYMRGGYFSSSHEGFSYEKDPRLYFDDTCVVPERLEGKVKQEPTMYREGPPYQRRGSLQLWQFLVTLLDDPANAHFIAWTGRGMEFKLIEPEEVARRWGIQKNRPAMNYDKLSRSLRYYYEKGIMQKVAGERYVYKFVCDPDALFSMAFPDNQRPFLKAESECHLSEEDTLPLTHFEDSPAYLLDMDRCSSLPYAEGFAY
# ETV1, sequence (P50549 whole entry): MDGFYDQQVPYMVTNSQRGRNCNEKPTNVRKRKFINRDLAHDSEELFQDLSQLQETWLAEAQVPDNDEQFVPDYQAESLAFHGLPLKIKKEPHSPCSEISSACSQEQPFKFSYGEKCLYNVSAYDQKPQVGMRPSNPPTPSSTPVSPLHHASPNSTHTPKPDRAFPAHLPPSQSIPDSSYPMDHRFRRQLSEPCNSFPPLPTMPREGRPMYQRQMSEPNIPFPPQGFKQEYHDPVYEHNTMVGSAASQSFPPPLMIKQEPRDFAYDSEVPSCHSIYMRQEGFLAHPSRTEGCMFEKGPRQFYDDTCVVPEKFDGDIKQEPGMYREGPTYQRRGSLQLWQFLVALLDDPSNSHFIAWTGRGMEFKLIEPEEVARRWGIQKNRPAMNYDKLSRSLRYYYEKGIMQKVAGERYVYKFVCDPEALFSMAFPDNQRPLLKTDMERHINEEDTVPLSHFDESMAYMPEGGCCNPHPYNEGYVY
sequence,measurement,setting,value
CGTCCC,binding signal,FLI1,"1.3 fold enrichment (6-mer frequency, TF over GST control)"
same,binding signal,ELK1,"1.39 fold enrichment (6-mer frequency, TF over GST control)"
same,binding signal,GABPA,"1.42 fold enrichment (6-mer frequency, TF over GST control)"
same,binding signal,ERG,"1.37 fold enrichment (6-mer frequency, TF over GST control)"
same,binding signal,ELF1,"1.36 fold enrichment (6-mer frequency, TF over GST control)"
same,binding signal,EHF,"1.44 fold enrichment (6-mer frequency, TF over GST control)"
same,binding signal,SPI1,"1.23 fold enrichment (6-mer frequency, TF over GST control)"
same,binding signal,SPIB,"1.31 fold enrichment (6-mer frequency, TF over GST control)"
same,binding signal,ELK3,"1.57 fold enrichment (6-mer frequency, TF over GST control)"
same,binding signal,FEV,"1.34 fold enrichment (6-mer frequency, TF over GST control)"
same,binding signal,ETV5,"1.3 fold enrichment (6-mer frequency, TF over GST control)"
same,binding signal,HSF1,"1.08 fold enrichment (6-mer frequency, TF over GST control)"
same,binding signal,SPIC,"1.38 fold enrichment (6-mer frequency, TF over GST control)"
same,binding signal,ELF4,"1.27 fold enrichment (6-mer frequency, TF over GST control)"
same,binding signal,ELK4,"1.39 fold enrichment (6-mer frequency, TF over GST control)"
same,binding signal,ETV2,"1.12 fold enrichment (6-mer frequency, TF over GST control)"
same,binding signal,ELF3,"1.45 fold enrichment (6-mer frequency, TF over GST control)"
same,binding signal,ETV1,"1.34 fold enrichment (6-mer frequency, TF over GST control)"
